From PubChem BioAssay AID504329 (Southern Research Specialized Biocontainment Screening …, 2011)
“And” between values parts separate entries of the source, which are not always exact repeats. Equal values may be shown once. Out of some 340,000 compounds screened, about 1,000 (0.29%) were called active. Rule as the data show it: inconclusive = inhibition above about 27% without an active follow-up result; inactive = below that. A selection follows. Potency and affinity values are given separately.

Assay: H1N1 influenza NS1A inhibitors, functional cell based assay (AID 504329)
Conditions: percent inhibition, at 12.5 µM, active compounds read high
In the case of Cc1ccc(N=Nc2ccc(O)c3ncccc23)cc1, the inhibition is reported as -1.47% (inactive).
In the case of Oc1ccc(N=Nc2ccccc2C(F)(F)F)c2cccnc12, the inhibition is reported as 18.7% (inactive).
In the case of Cc1ccccc1N=Nc1ccc(O)c2ncccc12, the inhibition is reported as 11.8% (inactive).
In the case of Cc1ccc(N=Nc2ccc(O)c3ncccc23)cc1C, the inhibition is reported as -4.94% (inactive).
In the case of CCOc1ccc(NC(=O)CN(C)C(=O)CSCc2c(C)noc2C)cc1OCC, the inhibition is reported as -3.36% (inactive).
For COc1ccc(CC(=O)NNC2=Nc3cccc4cccc2c34)cc1OC, the inhibition was -25.3% (inactive).
For O=C1c2ccccc2C(=O)N1CCc1nc2ccccc2c(=O)n1Cc1ccco1, the inhibition was -1.09% (inactive).
For O=C(Cc1ccc(N(CCCl)CCCl)cc1)NC(Cc1ccc(Cl)cc1)C(=O)O (centres undefined), the inhibition was -4.27% (inactive).
With CC(C(=O)NCC1(c2ccccc2)CCOCC1)N1CCOCC1 (centres undefined) the inhibition was -3.8% (inactive).
With CCCCCCN1C=C/C(=C\C=C(C#N)C#N)c2ccccc21 the inhibition was 18.4% (inactive).
For C=CCN1C=CC(=CC=C(C#N)C#N)C=C1, the inhibition was 4.22% (inactive).
With CCN(CC)C(=O)c1nn(Cc2ccccc2)c(=O)c2ccccc12 the inhibition was -5.91% (inactive).
In the case of Cc1cc(C(=S)N2CCOCC2)c(C)n1-c1ccc(F)cc1, the inhibition is reported as 1.72% (inactive).
For Cc1ccc(-n2c(C)cc(C(=S)N3CCOCC3)c2C)cc1C, the inhibition was 12.2% (inactive).
With O=C(NC1(c2ccccc2)CC1)C1CCC(=O)N(Cc2ccc(Cl)cc2)C1 (centres undefined) the inhibition was 8.58% (inactive).
For O=[N+]([O-])c1ccccc1N/N=C1\CC2CC=CC12 (centres undefined), the inhibition was 21.6% (inactive).
With CC1CCC/C(=N/Nc2ccc([N+](=O)[O-])cc2[N+](=O)[O-])C1 (centres undefined) the inhibition was 10.6% (inactive).
In the case of CC1C/C(=N\Nc2ccc(S(N)(=O)=O)cc2[N+](=O)[O-])CC(C)(C)C1 (centres undefined), the inhibition is reported as 8.9% (inactive).
With O=[N+]([O-])c1ccc(N/N=C2\CC3CC=CC23)cc1 (centres undefined) the inhibition was -1.23% (inactive).
For O=C(CN1CCN(S(=O)(=O)c2ccc(Br)cc2)CC1)N/N=C/c1cc([N+](=O)[O-])ccc1Cl, the inhibition was -0.7% (inactive).
In the case of O=C(Oc1cccc(F)c1)c1ccc2c(=O)n3c(nc2c1)CCC3, the inhibition is reported as 3.05% (inactive).
With N#CCO/N=C/C(=O)Nc1ccc(F)cc1F the inhibition was -11.8% (inactive).
In the case of CCOC(=O)C1=C(C)Nc2ncnn2C1c1ccc(N(C)C)cc1 (centres undefined), the inhibition is reported as 6.88% (inactive) and -12.7% (inactive).
With O=C(O)c1ccc(Nc2nc(-c3ccccc3)nc3ccccc23)cc1 the inhibition was -15.2% (inactive).
In the case of Cc1ccc2nc(-c3ccc(NC(=O)COC(=O)c4ccco4)cc3)sc2c1, the inhibition is reported as -4.32% (inactive).
For COc1ccc(N(CC(=O)NC2CCCCC2)S(=O)(=O)c2cccnc2)cc1, the inhibition was -1.53% (inactive).
In the case of CC(C)n1cnnc1SCC(=O)NC(=O)c1ccccc1, the inhibition is reported as -13.7% (inactive).
With O=C(CSc1nc(=O)n(CCCN2CCOCC2)c2c1CCC2)Nc1ccc(F)cc1F the inhibition was 0.02% (inactive).
For CCOC(=O)c1cnc(Cc2ccccc2)[nH]c1=O, the inhibition was -2.72% (inactive).
With CCOC(=O)c1cnc(N2CCN(c3ccccc3)CC2)[nH]c1=O the inhibition was -0.51% (inactive).
In the case of O=C(c1cccc(N2C(=O)C3C4C=CC(C4)C3C2=O)c1)N1CCN(c2ccc(F)cc2)CC1 (centres undefined), the inhibition is reported as -2.51% (inactive).
For COC(=O)c1ccc(NC(=S)N2CCC(C(N)=O)CC2)cc1, the inhibition was -11.5% (inactive).
For O=C(O)c1ccccc1C(=O)O, the inhibition was 3.33% (inactive).
For O=C(O)c1ccccc1P(=O)(c1ccccc1)c1ccccc1, the inhibition was 7.4% (inactive).
In the case of O=C(NCc1ccco1)/C(=C/c1ccc([N+](=O)[O-])cc1)NC(=O)c1ccco1, the inhibition is reported as -2.93% (inactive).
In the case of Cc1ccc(CN2CCN(Cc3cn(C(C)C)c4ccccc34)CC2CCO)o1 (centres undefined), the inhibition is reported as 14.6% (inactive).
With Cc1sc2nc(SCC(=O)Nc3cccc(C(=O)O)c3)[nH]c(=O)c2c1C the inhibition was -8.26% (inactive).
With CCOC(=O)C1CCN(C(=O)CCNS(=O)(=O)c2cc(Br)cnc2N)CC1 the inhibition was -2.4% (inactive).
For CCOC(=O)C1=C(C)N=c2s/c(=C/c3cccc([N+](=O)[O-])c3O)c(=O)n2C1c1cc(OC)c(OC)c(OC)c1 (centres undefined), the inhibition was 20.1% (inactive).
With CCOC(=O)C1=C(C)N=c2s/c(=C/c3cccc([N+](=O)[O-])c3O)c(=O)n2C1c1ccc(OC)cc1OC (centres undefined) the inhibition was 22.2% (inactive).
For CCc1ccc(C(=O)C(C)OC(=O)CNS(=O)(=O)c2ccc(C)cc2)cc1 (centres undefined), the inhibition was -0.69% (inactive).
For COc1cc(C=C2C(=O)c3ccccc3C2=O)ccc1O, the inhibition was -20.5% (inactive).
For COc1ccc(C=C2C(=O)c3ccccc3C2=O)cc1O, the inhibition was 16.6% (inactive).
For CCn1c(C)nc2cc(C(=O)NN=Cc3ccccc3OC(F)F)ccc21, the inhibition was -6.28% (inactive).
With CC(C)CN1CCC(=O)N(CCOc2ccccc2)CC1 the inhibition was 2.95% (inactive).
With CCCN1CCC(=O)N(CCOc2ccccc2)CC1 the inhibition was -8.48% (inactive).
With Cc1ccc(-n2c(O)c(C=NC3CCS(=O)(=O)C3)c3ccccc3c2=O)c(C)c1 (centres undefined) the inhibition was 9.46% (inactive).
In the case of O=C(CSc1ccc(-c2ccccn2)nn1)c1ccc(F)cc1, the inhibition is reported as -9.8% (inactive).
With c1ccc(CSc2ccc(-c3cccnc3)nn2)nc1 the inhibition was -9.97% (inactive).
In the case of Clc1ccc(-c2ccc(SCc3ccccn3)nn2)cc1, the inhibition is reported as 0.43% (inactive).
For O=C(CSc1ccc(-c2ccccn2)nn1)c1ccc([N+](=O)[O-])cc1, the inhibition was 27.3% (inactive).
For c1cncc(CSc2ccc(-c3cccnc3)nn2)c1, the inhibition was 0.64% (inactive).
In the case of c1ccc(CSc2ccc(-c3ccccn3)nn2)cc1, the inhibition is reported as -2.51% (inactive).
In the case of Cc1onc(-c2ccc(Cl)cc2Cl)c1-c1csc(N/N=C/c2ccccc2)n1, the inhibition is reported as -21.5% (inactive).
For CN(C(=O)c1ccc(NC(=O)Cc2cccc(NC(=O)C3CCCN(C(=O)C4CCCCC4)C3)c2)cc1)C1CCCC1 (centres undefined), the inhibition was -1.36% (inactive).
In the case of CCS(=O)(=O)N1CCN(S(=O)(=O)c2ccc(S(=O)(=O)NC3CC3)cc2)CC1, the inhibition is reported as 7.16% (inactive).
For Cc1ccc(NC(=O)COc2ccc(C(=O)c3ccccc3)cc2)c(O)c1, the inhibition was 8.15% (inactive).
In the case of CCNC(=S)N1CCN(c2ccccc2OCC)CC1, the inhibition is reported as 0.76% (inactive).
In the case of Cc1ccc(CN2CCNC(=O)C2CC(=O)NCCCn2ncc3ccccc32)o1 (centres undefined), the inhibition is reported as -1.25% (inactive).
